Assay outcomes from PubChem.
Many of the other results were omitted from the sample, so hits are more common in it than they were.
GBA activity up – enhancers of human beta-glucosidase activity in Gaucher fibroblasts; L444P Gaucher fibroblasts, 4-MU-glucoside fluorescence, 3 days; AID 784; 30,000 tested, 0.44% active; activation, % at 10 µM; P04062; in the data active = activation above about 65%
Target sequence (P04062 whole entry L483P): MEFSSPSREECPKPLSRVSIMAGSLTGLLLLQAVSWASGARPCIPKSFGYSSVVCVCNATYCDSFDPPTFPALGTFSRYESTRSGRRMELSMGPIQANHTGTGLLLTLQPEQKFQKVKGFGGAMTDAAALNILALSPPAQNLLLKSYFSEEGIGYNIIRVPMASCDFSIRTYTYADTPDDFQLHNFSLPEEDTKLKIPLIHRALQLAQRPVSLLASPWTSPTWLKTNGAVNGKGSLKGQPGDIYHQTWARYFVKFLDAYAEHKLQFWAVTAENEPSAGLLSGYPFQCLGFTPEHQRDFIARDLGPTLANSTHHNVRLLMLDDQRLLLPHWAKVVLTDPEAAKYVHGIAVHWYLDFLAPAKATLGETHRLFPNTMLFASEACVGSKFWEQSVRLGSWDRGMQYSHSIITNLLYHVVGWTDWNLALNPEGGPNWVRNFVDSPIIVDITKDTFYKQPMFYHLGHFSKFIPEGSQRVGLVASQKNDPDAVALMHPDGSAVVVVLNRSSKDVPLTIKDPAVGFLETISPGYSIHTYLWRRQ
Hits are given with their value; . = inactive.

SMILES	GBA activity up
Cc1nc2ccccc2nc1OCC(=O)Nc1cc(C(F)(F)F)ccc1N1CCOCC1	.
CCCn1c(=O)c(C(=O)Nc2nnc(CC)s2)c(O)c2ccccc21	.
CC1CC(C)CN(c2nc3c(c(=O)n(C)c(=O)n3C)n2C)C1 (stereo unspecified)	.
O=C1CN(C(=O)COC(=O)CCC(=O)c2ccc3c(c2)OCCO3)c2ccccc2N1	.
Cc1ccccc1OCC(=O)N(Cc1cccs1)C1CCS(=O)(=O)C1 (stereo unspecified)	146.7
CN(C)P(=NC(=O)COc1ccc(Cl)cc1Cl)(N(C)C)N(C)C	.
CCN1CCCC1CNC(=O)C(NC(=O)C1CCC(C)CC1)C(C)C (stereo unspecified)	.
Clc1ccc(-n2nnnc2SCc2c(-c3ccccc3)nc3sccn23)cc1	.
CC1CCC(C(=O)NC(C(=O)NCCCN2CCOCC2)C(C)C)CC1 (stereo unspecified)	68.4
COC(=O)C1CCN(C(=O)c2sc3nc(-c4ccc(F)cc4)cn3c2C)CC1	.
CC1(C)CC(=O)C2=C(C1)OC(N)=C(C#N)C21CCN(Cc2ccccc2)CC1	.
CC(C)(C)NC(=O)CSc1nnc(-c2ccco2)n1Cc1ccco1	78
CCCN(CCC)S(=O)(=O)c1ccc(C(=O)Nc2nnc(CSC)o2)cc1	.
CCOC(=O)N1CCC2(CC1)C(C#N)=C(N)Oc1c2c(C)nn1-c1cccc(Cl)c1	74.1
COc1ccc(C(C)(C)C)cc1NC(=O)Nc1ccc2c(c1)OCO2	.
CCOC(=O)c1ccc(NC(=O)CSc2nnc(C)n2-c2ccccc2)cc1	.
COCc1cc(C)nc(NC2CCCCC2)c1C#N	101.2
Cc1cc(=O)[nH]c(SCC(=O)Nc2nc3c(s2)CCCC3)n1	.
CCOC(=O)c1ccc(NC(=O)CSC2=NC(=O)C(CC)C(=O)N2)cc1 (stereo unspecified)	145.1
Cc1cc2nnc(SCC(=O)NCc3ccco3)n2c2ccccc12	.
COc1ccccc1N1CCN(C(c2ccc(Cl)cc2)c2nnnn2C(C)(C)C)CC1 (stereo unspecified)	.
COCc1cc(C)nc(N2CCN(c3ccccc3)CC2)c1C#N	.
CCOc1ccccc1C1C(C(N)=O)=C(C)Nc2nc(-c3cccc(C)c3)nn21 (stereo unspecified)	.
CCOC(=O)NC(CC(=O)O)c1ccc(OCC)cc1 (stereo unspecified)	81.3
Cc1cccc2sc(NC(=O)CN(C)S(=O)(=O)c3cccs3)nc12	76.5
SMILES	GBA activity up
COC(=O)Nc1nc2c(C)cccc2s1	.
CCC(C)n1cnc2c(c1=O)c1nc3ccccc3nc1n2-c1ccc2c(c1)OCCO2 (stereo unspecified)	.
COc1ccc(CNC(=O)C2COc3ccccc3O2)c(OC)c1 (stereo unspecified)	.
COC(=O)c1sccc1NC(=O)Cn1cnc2c1c(=O)n(C)c(=O)n2C	.
O=C(O)CC(NC(=O)OCc1ccccc1)c1ccccc1 (stereo unspecified)	.
O=C(Cn1c(=O)n(-c2ccccc2)c(=O)n1CC(=O)N1CCCCC1)N1CCCCC1	.
CCn1c(SCC(=O)N2CCN(c3ccccc3)CC2)nnc1-c1cc2cc(Cl)ccc2o1	90.2
O=C(CSc1nnc(-c2ccc(Cl)cc2)o1)N1CCN(c2ccccc2)CC1	.
CCN1CCN(C(c2ccc(OC)c(OC)c2)c2nnnn2C(C)(C)C)CC1 (stereo unspecified)	140.4
O=C(O)C1C2C=CC(O2)C1C(=O)NCCCn1ccnc1 (stereo unspecified)	.
CCOC(=O)Cn1cc(C(=O)c2cccs2)c2ccccc21	.
O=C(Nc1cc(C(F)(F)F)ccc1N1CCOCC1)c1cncc(Br)c1	.
COc1cccc(-n2nnnc2SCC(=O)N2CCCc3ccccc32)c1	.
O=C(CSc1nc2ccccc2c(=O)[nH]1)Nc1ccc(S(=O)(=O)N2CCCC2)cc1	.
CCN1CCN(CCCNC(=O)C(NC(=O)C2CCC(C)CC2)C(C)C)CC1 (stereo unspecified)	.
Cn1c(SCC(=O)Nc2cc(=O)n(C)c(=O)n2C)nnc1C12CC3CC(CC(C3)C1)C2	.
CCC(Sc1nc(=O)cc(N)n1-c1ccccc1)C(=O)Nc1ccc(Cl)cn1 (stereo unspecified)	.
CCCCN(CCCC)S(=O)(=O)c1ccc(C(=O)Nc2nnc(CSC)o2)cc1	.
CC1(C)CC(=O)C(CC2=C(O)CC(C)(C)CC2=O)=C(O)C1	.
COCc1cc(C)nc(SCC(=O)Nc2ccccc2C)c1C#N	.
O=C(NC1CCCC1)C1CCN(S(=O)(=O)c2cccc3cccnc23)CC1	.
O=C(Nc1ccc(F)cc1)c1cc(S(=O)(=O)N2CCCCC2)cs1	.
CCOC(=O)N1CCN(C(=O)C(NC(=O)c2ccc(CC)cc2)C(C)C)CC1 (stereo unspecified)	.
CCCCn1c2nc3ccccc3nc2c2c(=O)n(C(C)CC)cnc21 (stereo unspecified)	.
COC(=O)CSc1nnc(-c2ccco2)n1Cc1ccco1	.
SMILES	GBA activity up
CN1CC(=O)NC1=NC(=O)C12CC3CC(CC(C3)C1)C2	.
COC(=O)c1ccccc1NC(=O)c1noc2c1CC(C(C)(C)C)CC2 (stereo unspecified)	.
C=CCn1c(SCC(=O)c2cc(C)n(C(C)COC)c2C)nc2sc(C)c(C)c2c1=O (stereo unspecified)	.
CCN(CC)C(=O)CSc1nnc(-c2ccco2)n1Cc1ccco1	.
CSc1nnnn1-c1cccc(O)c1	.
COc1cc(Cl)c(C)cc1NC(=O)COC(=O)c1cnc(C)cn1	.
COC(=O)c1cn(C(=O)c2ccc(Br)o2)c2ccccc12	.
CCn1nnnc1NCc1cccn1C	.
CCOC(=O)C1=C(C)OC(N)=C(C#N)C1c1c(C)nn(-c2ccccc2)c1Cl (stereo unspecified)	.
CCC(C)n1cnc2c(c1=O)c1nc3ccccc3nc1n2Cc1ccc2c(c1)OCO2 (stereo unspecified)	83
CC1=C(C(N)=O)C(c2cccs2)n2nc(-c3cccc(C)c3)nc2N1 (stereo unspecified)	91
CCC(Sc1nc(C)cc(=O)[nH]1)C(=O)Nc1nc2c(s1)CCCC2 (stereo unspecified)	81.5
COc1ccc(NC(=O)CN(C)S(=O)(=O)c2cccs2)cc1	.
CCCCN(CC)S(=O)(=O)c1ccc(C(=O)Nc2nnc(CSC)o2)cc1	80.9
CC1=C(C(N)=O)C(c2cccnc2)n2nc(-c3cccc(C)c3)nc2N1 (stereo unspecified)	.
CCOc1cc(-c2noc(-c3ccncc3)n2)cc(Br)c1OC	.
CCn1c(CC(=O)Nc2ccc(C)cc2)nnc1SCC(=O)N1CCN(c2ccccc2)CC1	.
FC(F)(F)c1ccc(N2CCOCC2)c(Nc2nc3ccccc3n3cnnc23)c1	75.2
CN(C)S(=O)(=O)c1ccc(C(=O)OCC(=O)NC(=O)NCc2ccccc2)cc1	.
CCC1C(=O)N=C(SCC(=O)Nc2cccc3ccccc23)NC1=O (stereo unspecified)	.
CCCOc1cccc(C2/C(=C(/O)c3ccncc3)C(=O)C(=O)N2CCCN(C)C)c1 (stereo unspecified)	.
